Source: PubChem
TTR transcr act = increases transthyretin transcription; activation, % at 16.7 µM; AID 1117267; SH-SY5Y TTR promoter Gaussia luciferase, luminescence; 100% = recombinant luciferase protein wells; 92,000 tested, 1.3% active;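 active = activation above the mean of all tested compounds plus 3 SD, cut at about 9.5% in these data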;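 note: cells exposed to compounds for one day before reading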
HuH7 TTR inh = HuH7 TTR transcription inhibition, counter-screen | shares compounds with TTR transcr act | HuH7 TTR promoter-Gaussia luciferase reporter, luminescence | inhibition, % at 16.7 µM | 1,100 tested, 4% active | AID 1117279;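 active = average inhibition above the solvent-only control wells' mean plus 3 SD, cut at about 15% in these data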;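 note: inhibitors lower well luminescence so higher value means more inhibition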
TTR act confirm = confirmation of human transthyretin transcription activators; shares compounds with TTR transcr act; SHSY5Y TTR promoter Gaussia luciferase, luminescence; 100% = purified Lucia enzyme wells, no cells; activation, % at 16.7 µM; 1,100 tested, under 10 active;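 active = mean activation above a set limit taken from the earlier primary screen, cut at about 11% in these data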
Numbers stand for hits; – = inactive. Many of the other results were omitted from the sample, so hits are more common in it than they were.

SMILES | TTR transcr act | others
Cc1ccc(-c2cc(-c3ccccc3)nc(NN)n2)cc1 | –
Cc1ccc(N(CC(=O)NC(C)(C)C)C(=O)CCC(=O)Nc2nccs2)cc1C | 9.7 | HuH7 TTR inh=–;TTR act confirm=–
CC(C)CC1CCCC12NC(=O)NC2=O (stereo not given) | –
CC(C)N(C(=O)Cc1ccccc1[N+](=O)[O-])C(C)C | –
C#CCNC(=O)C[C@H]1C(=O)N(CC=C)C2=CCCC[C@@]21C(=O)OCC | –
COc1ccc(CC(NC(C)=O)C(=O)NC2CCN(C(=O)c3ccc([N+](=O)[O-])cc3)CC2)cc1OC (stereo not given) | –
Cc1cc(NC(=O)CS(=O)(=O)c2cn(Cc3cccc(C(F)(F)F)c3)c3ccccc23)no1 | –
[O-]/C(=C(\C(=S)Nc1ccc(SC(F)F)cc1)[n+]1ccccc1)c1cc(Cl)ccc1Cl | 22 | HuH7 TTR inh=20;TTR act confirm=–
COc1ccccc1CNC(=O)Cn1cc(Br)ccc1=O | –
CC(=O)c1ccc(OCc2cc(C(=O)N(C)CC3COc4ccccc4O3)no2)cc1 (stereo not given) | –
CN1CCN(c2nc(-c3cccs3)nc3ccccc23)CC1 | –
CC(OC(=O)CN1C(=O)c2ccccc2C1=O)C(=O)NC1CCCCC1 (stereo not given) | 13.6 | HuH7 TTR inh=–;TTR act confirm=–
O=C(CCN1CCOCC1)c1ccc(N2CCCCC2)cc1 | 10.0 | HuH7 TTR inh=–;TTR act confirm=–
CCN(CC)CCNC(=O)Cc1nn(Cc2ccccc2)c(=O)c2ccccc12 | –
CCOC(=O)c1c(C)[nH]c(C)c1C(=O)COC(=O)c1ccc(O)cc1 | –
CCOC(=O)[C@@]12CCCC=C1N(CCc1ccc(Cl)cc1)C(=O)[C@H]2CC(=O)NCCc1ccccc1OC | –
COC[C@H]1CCCN1[C@@H]1CS(=O)(=O)N[C@H]1COCc1ccccc1 | –
Cc1ccc(S(=O)(=O)Nc2nsc(N)n2)cc1 | –
O=C(NCCCCNC(=O)c1cccs1)c1cccs1 | –
CCOc1ccc(-n2c(SCC(N)=O)nc3c([nH]c4ccccc43)c2=O)cc1 | 12
COc1nc(Oc2ccc(/C=N/O)cc2)nc(N(C)C)n1 | –
COc1ccc(C(=O)O/N=C(\N)Cc2cccs2)cc1OC | –
CC(C)OC(=O)/C(=C\c1ccccc1)NC(=O)c1ccccc1 | –
CCc1ccc(CCNC(=O)OC2CC3CC2[C@H]2CCCCN2C3)cc1 (stereo not given in full) | –
COc1cc(O)c(C(CC(=O)N2CC(C)OC(C)C2)c2ccc3c(c2)OCO3)c(OC)c1 (stereo not given) | –
SMILES | TTR transcr act | others
Cc1ccc(NC(=S)Nc2cccc(-c3n[nH]c(=S)o3)c2)cc1 | 74 | HuH7 TTR inh=–;TTR act confirm=–
O=C(COC(=O)COc1ccccc1)Nc1ccc2c(c1)OCCO2 | –
COc1ccc(CCNC(=O)c2ccccc2Cl)cc1OC | –
O=C(COC(=O)/C=C/c1ccc(Cl)cc1)NC1CCCC1 | –
CCOc1ncccc1C(=O)OCC(=O)c1cccc(Br)c1 | –
CC(=O)N/C(=C\c1ccccc1)C(=O)OCC(=O)NC(=O)c1ccccc1 | 15 | HuH7 TTR inh=–;TTR act confirm=–
OCCCNc1ncnc2[nH]ncc12 | –
Oc1ccc(Cl)cc1CNCc1ccc(F)c(F)c1 | –
CCc1ccc(NC(=O)C(=O)c2ccccc2NC(C)=O)cc1 | –
Cc1csc(NC(=O)c2ccccc2)n1 | –
COc1ccccc1Cn1nc(C(=O)O)c2ccccc2c1=O | –
CC1=CC2=NC(=O)C(c3ccccc3)C(=O)N2C=C1 (stereo not given) | –
O=[N+]([O-])C(/C=C(\Cl)[N+](=O)[O-])=C(N1CCCCC1)N1CCCCC1 | –
COCC(=O)Nc1cc(=O)n(C)c(=O)n1C | 11 | HuH7 TTR inh=–;TTR act confirm=–
CC1CC(C)CN(C(=O)c2cccc(NC(=O)CC3SC(N4CCCCC4)=NC3=O)c2)C1 (stereo not given) | –
COc1ccc(/C=N/NC(=O)C(N)=O)c(OC)c1OC | 13 | HuH7 TTR inh=–;TTR act confirm=–
O=C(NCc1ccccc1Br)c1ccco1 | –
CC(=O)NCCc1nc2ccccc2n1Cc1cc(C)ccc1C | –
CCOc1cc2[nH]c(=S)n(CCCOC)c(=O)c2cc1OCC | –
Cn1c(NC(=O)Cc2cccs2)cc(=O)n(C)c1=O | –
CN(C)S(=O)(=O)c1cccc(NC(=O)COC(=O)c2c[nH]c(=O)[nH]c2=O)c1 | –
Cc1cc(NC(=O)c2c([N+](=O)[O-])cnn2C)no1 | –
CCOC(=O)c1c(C)[nH]c(C)c1C(=O)COC(=O)c1sccc1C | 10.7 | HuH7 TTR inh=–;TTR act confirm=–
Clc1cc(Cl)cc(CNC2CCC23CCC(c2ccccc2)CC3)c1 (stereo not given) | –
O=C(O)CC(NC(=O)c1cccc([N+](=O)[O-])c1)c1ccc2c(c1)OCO2 (stereo not given) | –
SMILES | TTR transcr act | others
COC(=O)C1CN(Cc2ccccc2)CCS(=O)(=O)N1Cc1cn(Cc2cccc(Cl)c2)nn1 (stereo not given) | –
COc1ccc(OCC(=O)Nc2ccccc2OC)cc1 | –
C[C@H]1[C@@H](OC(=O)NCCc2c[nH]c3ccccc23)CC[C@@]23CCCN2C(=O)CCC[C@@H]13 | –
CCC(=O)c1ccc(OCCN2CCOCC2)cc1 | –
COc1ccc(CCNc2c3ccccc3nc3ccccc23)cc1OC | 11 | HuH7 TTR inh=–;TTR act confirm=14
Cc1cc(Cl)ccc1N(CC(=O)NCc1ccccc1)S(C)(=O)=O | –
CC(C)(C)OC(=O)N[C@@H](COCc1ccccc1)C(=O)N[C@@H](CO)[C@H](O)[C@@H]1C[C@@H]1C(=O)N1CCCC1 | –
O=C(NNC(=S)NC(=O)c1cccs1)c1cccnc1 | –
COc1ccc(OC)c(NC(=O)c2ccc(CSc3ncccn3)cc2)c1 | –
Cc1ccc(S(=O)(=O)NNC(=O)C2CCN(S(=O)(=O)c3ccc(C)cc3)CC2)cc1 | –
Nc1[nH]nc2nnc(-c3c(-c4ccccc4)nn4ccccc34)cc12 | –
Cc1ccc(NC(=O)OC[C@@H]2CSCCS(=O)(=O)N2)cc1 | –
O=C(O)c1ccc(COc2ccccc2/C=C2\NC(=O)N(Cc3ccc(F)cc3)C2=O)cc1 | –
COc1cc(CN2CCCN(C)CC2)cc([N+](=O)[O-])c1O | –
c1ccc2sc(-c3csc4c3CCNC4)nc2c1 | –
CCN(CC(=O)NCC1CCCO1)S(=O)(=O)c1ccc2ccccc2c1 (stereo not given) | –
COCCCNC(=O)c1cccs1 | 16.1 | HuH7 TTR inh=–;TTR act confirm=–
S=c1[nH]ncn1/N=C/c1ccccc1 | 18 | HuH7 TTR inh=–;TTR act confirm=–
COc1ccc(/C(N)=N/OC(=O)COc2ccccc2Cl)cc1 | –
COC(=O)c1ccc2nccnc2c1 | –
C[C@H](CO)N1C[C@H](C)[C@H](CN(C)Cc2ccncc2)Oc2cc(-c3ccccc3F)ccc2S1(=O)=O | –
CCN(CC(=O)Nc1ccccc1OC)Cc1csc(CC(=O)Nc2ccc(C)cc2)n1 | –
CCC[C@H]1[C@@H](N(C)Cc2cccs2)CC[C@@]23CCCN2C(=O)CCC[C@@H]13 | –
